CBFb-RUNX1 inh: inhibitors of human CBF-beta and RUNX1 interaction; Q01196+Q13951; AID 1477; AlphaScreen CBFb-His/RUNX1-biotin binding, biochemical; 230,000 tested, under 10 active; Potency, µM (highest dose often 59.8 µM), for inactives: at the highest dose activity, negative = inhibition, hits mostly inhibitors; also: % of control where 0% means no effect
Target sequence (Q01196 whole entry, looked up): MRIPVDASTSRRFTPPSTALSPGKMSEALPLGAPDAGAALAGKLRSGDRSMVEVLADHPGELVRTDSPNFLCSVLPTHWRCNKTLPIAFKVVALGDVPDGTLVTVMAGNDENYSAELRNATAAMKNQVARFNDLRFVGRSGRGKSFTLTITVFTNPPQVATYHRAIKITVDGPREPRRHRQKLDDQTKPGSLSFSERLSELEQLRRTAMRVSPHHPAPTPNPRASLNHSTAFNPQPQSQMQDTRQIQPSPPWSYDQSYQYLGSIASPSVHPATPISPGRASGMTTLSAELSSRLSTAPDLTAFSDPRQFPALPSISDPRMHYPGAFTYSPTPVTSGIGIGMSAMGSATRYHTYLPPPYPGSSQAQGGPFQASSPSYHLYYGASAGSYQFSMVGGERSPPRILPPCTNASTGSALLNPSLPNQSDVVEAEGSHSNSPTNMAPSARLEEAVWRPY
Target sequence (Q13951 whole entry, looked up): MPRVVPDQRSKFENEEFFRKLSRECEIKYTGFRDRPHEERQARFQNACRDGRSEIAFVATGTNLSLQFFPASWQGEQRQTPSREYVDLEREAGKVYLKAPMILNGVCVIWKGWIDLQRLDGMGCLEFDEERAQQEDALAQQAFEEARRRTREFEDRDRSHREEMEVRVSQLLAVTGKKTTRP
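Inhibition was taken as any reduction in AlphaScreen signal from the CBF-beta–RUNX1 pair (His and biotin tags, 30 nM each), measured after compound (15 min) and bead (90 min) incubations at room temperature.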
MBNL1 CUG block: inhibitors of human MBNL1 binding to CUG repeat RNA | TR-FRET MBNL1-His/biotin-(CUG)12 binding, 665/545 ratio | Potency, µM (doses to about 57.5 µM), for inactives: top-dose activity change, negative = inhibition, most hits filed as inhibitors | hit rate 0.036% among 280,000 | AID 2675; active = well fitted inhibition curve with a large enough effect in the signal ratio, with a control signal flat, not every such curve was filed as active; inconclusive = small, poorly fitted or top-dose-only effect, or effect the other way, or a change in a side signal; inactive = no such curve, though single readings can be large or run the other way; the % refers to the signal ratio; also: potency is read from the fitted curve at half-maximal effect; % is scaled to controls: 0 for no effect and ±100 for the full control effect
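MBNL1-His + Biotin-(CUG)12, cpd titration 92 nM–58 uM; Tb anti-His Ab 0.055 ng/ul, SA-XL665 5 nM (final); 60 min RT; ratiometric 665/545 nm, Ex 340 nm; normalized to buffer and full-complex controls.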
RORgamma inh: ROR gamma (mouse) transcription inhibition; Potency, µM (titrated, usually from 53.6 µM), for inactives: top-dose activity change, negative = inhibition, usual class: inhibitors; P51450; hit rate 5.4% among 310,000; Drosophila S2 Gal4-RORgamma UAS-luciferase reporter, 20 h; also: potency is read from the fitted curve at half-maximal effect; % is scaled to controls: 0 for no effect and ±100 for the full control effect; nearly all actives have a fitted effect of over 60% in size
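In this cell-based reporter format, copper sulfate (700 uM final) drives Gal4–ROR gamma fusion expression from a metallothionein promoter in Drosophila Schneider cells; compounds preincubated 1 hr, reporter read after 20 hr at ambient temperature.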
CtBP-E1A blk: blocks the CtBP interaction with E1A | AlphaScreen GST-E1A/His-CtBP binding, 1536-well; stronger effect = lower value | activity change, % (no concentration beside the values) | hit rate 0.49% among 340,000 | AID 651724; in the data active = activity change below about -65%; inconclusive = mostly about -30% to -63%; also: % is scaled to controls: 0 for no effect and ±100 for the full control effect
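Protein mix (5X: 125 nM each GST-E1A, His-CtBP) was incubated with pinned compound 2 h at 37 deg C in dark, in 50 mM Tris pH 8.0 buffer with 300 mM NaCl. Glutathione donor and nickel acceptor beads followed; AlphaScreen signal read after 1 h.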
Six1-Eya2 inh: Six1/Eya2 interaction inhibition; Q15475+O00167; AlphaScreen GST-Six1/His-Eya2 binding, biochemical; stronger effect = lower value; activity change, % (concentration not given with the values); hit rate 0.56% among 360,000; AID 651725; in the data active = activity change below about -65%; inconclusive = mostly about -30% to -63%; also: % is scaled to controls: 0 for no effect and ±100 for the full control effect
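Compounds are tested against tagged Six1 and Eya2 proteins bridged by glutathione donor and nickel acceptor beads; after a one-hour incubation at 37 °C without light, AlphaScreen emission is recorded.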
VP16 counter: inhibits Gal4-VP16 luciferase reporter, ROR gamma counter-screen; Drosophila S2 Gal4-VP16 UAS-luciferase, luminescence, 20 h; Potency, µM (doses to about 53.6 µM), without a hit: at the highest dose activity, negative = inhibition, usual class: inhibitors; hit rate 3.5% among 310,000;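 also: Gal4-VP16 expression switched on by copper sulfate through the metallothionein promoter; potency is read from the fitted curve at half-maximal effect; % is scaled to controls: 0 for no effect and ±100 for the full control effect; nearly all actives have a fitted effect of over 50% in size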
Starred values were filed as active, the others as inactive. Compounds with a hit are over-represented: about 5.5% of the library has one in this group of screens. Unless noted, calls follow the shape of the dose curve; as a rule, active = well fitted curve in the direction sought with a large enough effect; inconclusive = small, poorly fitted or top-dose-only effect, or another doubt; inactive = no such curve, though single readings can be large; an effect the other way counts as inactive or inconclusive.

CN(C)C(CNC(=S)Nc1ccc(Cl)cc1)c1cccnc1 (stereo unspecified) was read as CBFb-RUNX1 inh -0.5%, MBNL1 CUG block -9.1%, RORgamma inh 9.2%, CtBP-E1A blk 6.2, Six1-Eya2 inh 5.1 and VP16 counter 5.4%.
Screening O=C(c1ccc(Cl)cc1)N1CCCCC(Sc2nnc(-c3ccc4c(c3)OCO4)o2)C1=O (stereo unspecified) returned CBFb-RUNX1 inh -5.5%, MBNL1 CUG block 36.7%, RORgamma inh 1.41µM*, CtBP-E1A blk 1.2, Six1-Eya2 inh 0.0 and VP16 counter inconclusive.
`Cc1ccc(-n2nnnc2-c2cnc(N3CCCC3)nc2C(F)(F)F)cc1` gave CBFb-RUNX1 inh 10.7%, MBNL1 CUG block 3.5%, RORgamma inh inconclusive, CtBP-E1A blk 19.0, Six1-Eya2 inh 15.3 and VP16 counter 15.8µM*.
`O=C(NCc1nnnn1-c1ccc(Cl)cc1)c1ccc(Br)o1` gave CtBP-E1A blk 14.5 and Six1-Eya2 inh 0.2.
`COC(=O)C[C@H](NC(=O)[C@H](C)NC(=O)[C@@H](NC(=O)OCc1ccccc1)C(C)C)C(=O)CF` gave CBFb-RUNX1 inh 19.6%.
`Cc1ccc(C(O)(C(=O)NN(C(=O)c2ccccc2)c2ccccc2)c2ccc(C)cc2)cc1` gave CBFb-RUNX1 inh 7.5%, MBNL1 CUG block -15.8%, RORgamma inh 13.0%, CtBP-E1A blk 7.0, Six1-Eya2 inh 6.3 and VP16 counter -15.2%.
For Cc1ccc(/C=N/NC(=O)c2cccc(S(=O)(=O)Nc3ccccc3Cl)c2)o1 the results were CBFb-RUNX1 inh -8.4%, RORgamma inh 12.6µM*, CtBP-E1A blk -3.8, Six1-Eya2 inh -16.3 and VP16 counter inconclusive.
For COc1ccc(CCN(C)CCC(=O)Nc2ccc(C)cc2)cc1OC the results were CBFb-RUNX1 inh -5.6%, MBNL1 CUG block inconclusive, RORgamma inh 15.5%, CtBP-E1A blk 7.9, Six1-Eya2 inh -3.8 and VP16 counter -1.0%.
Screening Cc1cc(C)nc(SC2CC(=O)N(c3ccc(Cl)cc3)C2=O)n1 (stereo unspecified) returned MBNL1 CUG block inconclusive, RORgamma inh 14.1µM*, CtBP-E1A blk 0.0, Six1-Eya2 inh -4.8 and VP16 counter -86.0%.
C/C(=N\NC(=O)C(N)=O)c1cccc([N+](=O)[O-])c1 was read as CBFb-RUNX1 inh 8.0%, MBNL1 CUG block inconclusive, RORgamma inh -0.5%, CtBP-E1A blk -2.4, Six1-Eya2 inh -6.6 and VP16 counter -3.9%.
`C/C(=N\NC(=S)NC(C)C)c1ccc2c(c1)OCCO2` gave CBFb-RUNX1 inh -5.3%, MBNL1 CUG block -3.6%, RORgamma inh 2µM*, CtBP-E1A blk 5.0, Six1-Eya2 inh 0.0 and VP16 counter 4.47µM*.
`C=CCNC(=S)N/N=C1\CCS(=O)(=O)c2ccccc21` gave MBNL1 CUG block 9.7%, RORgamma inh 17.8µM*, CtBP-E1A blk -2.9, Six1-Eya2 inh 1.7 and VP16 counter inconclusive.
Cc1cccc(/C(N)=N/OC(=O)c2ccc(F)cc2)c1 was read as CBFb-RUNX1 inh -3.7%, MBNL1 CUG block -10.1%, RORgamma inh 8.91µM*, CtBP-E1A blk 71.2, Six1-Eya2 inh 53.4 and VP16 counter 22.4µM*.
`CC(=O)Oc1ccc(N(C(C)=O)S(=O)(=O)c2ccc3ccccc3c2)cc1` gave MBNL1 CUG block 3.7%, RORgamma inh inconclusive, Six1-Eya2 inh -14.2 and VP16 counter 0.8%.
Screening COC(=O)c1ccc(-n2c(C)cc(C(=O)CSc3cccc[n+]3[O-])c2C)cc1 returned CBFb-RUNX1 inh 3.3%, MBNL1 CUG block 0.2%, RORgamma inh 21.2%, CtBP-E1A blk -7.3, Six1-Eya2 inh -6.2 and VP16 counter -0.1%.
`NCC1O[C@@H](O[C@@H]2C(O)[C@H](O[C@H]3OC(CO)C(O)C(N)C3O)[C@@H](N)C[C@H]2N)C(N)C(O)C1O` (stereo partly specified) gave CBFb-RUNX1 inh 14.1%, RORgamma inh 0.8% and VP16 counter 2.3%.
Screening Cc1ccc(S(=O)(=O)CNC(=S)c2cccc(Cl)c2)cc1 returned CBFb-RUNX1 inh -9.0%, MBNL1 CUG block -4.2%, RORgamma inh 22.4µM*, CtBP-E1A blk 5.0, Six1-Eya2 inh 0.5 and VP16 counter inconclusive.
Screening Cc1cc(NC(=O)c2cc(-c3cccnc3)nc3c(C)c(C)ccc23)no1 returned CBFb-RUNX1 inh 5.5%, MBNL1 CUG block 7.6%, RORgamma inh inconclusive, CtBP-E1A blk -0.5, Six1-Eya2 inh -2.8 and VP16 counter -26.1%.
Screening Cc1ccccc1-n1c([C@@H]2C[C@H]2c2ccccc2)n[nH]c1=S returned CBFb-RUNX1 inh -1.4%, RORgamma inh 5.01µM*, CtBP-E1A blk 13.5, Six1-Eya2 inh -16.5 and VP16 counter inconclusive.
Screening O=C(CCCn1c(=S)[nH]c2cc3c(cc2c1=O)OCO3)N1CCN(c2ccccc2)CC1 returned CBFb-RUNX1 inh 1.1%, MBNL1 CUG block -4.7%, RORgamma inh -39.7%, CtBP-E1A blk 14.4, Six1-Eya2 inh 0.8 and VP16 counter -2.9%.
For COc1ccc(-c2csc(Nc3ncccc3C)n2)cc1OC the results were CBFb-RUNX1 inh -12.2%, MBNL1 CUG block -1.0%, RORgamma inh 3.55µM*, CtBP-E1A blk -23.6, Six1-Eya2 inh -27.9 and VP16 counter -27.2%.
For COc1ccc(C)c2sc(NNC(=O)COc3ccccc3)nc12 the results were CBFb-RUNX1 inh -5.1%, MBNL1 CUG block -1.9%, RORgamma inh 7.08µM* and VP16 counter -3.9%.
`Cc1ccccc1/C=N/n1c(-c2ccccn2)n[nH]c1=S` gave MBNL1 CUG block 1.5%, RORgamma inh inconclusive, CtBP-E1A blk -1.6, Six1-Eya2 inh -89.7* and VP16 counter -18.3%.
For CNC(=S)N1CCN(c2nc(-c3cccc(OC)c3)cs2)CC1 the results were MBNL1 CUG block 8.3%, RORgamma inh -1.5%, CtBP-E1A blk -21.3, Six1-Eya2 inh -14.1 and VP16 counter 23.9%.
For Cc1ccc2cc3cc(C(=O)NC4CCCCC4)oc3nc2c1 the results were MBNL1 CUG block 8.1%, RORgamma inh 0.562µM*, Six1-Eya2 inh -0.4 and VP16 counter inconclusive.
Screening CC(c1ccccc1)n1c(-c2cccs2)nc2c(c(=O)c3ccccc3n2C)c1=O (stereo unspecified) returned CBFb-RUNX1 inh 9.3%, MBNL1 CUG block -1.6%, RORgamma inh -8.8%, CtBP-E1A blk -0.5, Six1-Eya2 inh -0.9 and VP16 counter -13.8%.
`Cc1ccc(-n2nc3c(N4CCC(C(=O)NCc5ccccc5C)CC4)nnc(C)c3c2C)cc1` gave MBNL1 CUG block 118.8%, RORgamma inh 12.6µM*, CtBP-E1A blk 0.0, Six1-Eya2 inh 9.9 and VP16 counter inconclusive.
For CCOC(=O)/C=C1/SCC(=O)N1CC(=O)Nc1cccc(F)c1 the results were CtBP-E1A blk 11.1 and Six1-Eya2 inh 1.5.
